The values below come from PubChem BioAssay (NCI).

Assay [1] in a line: NCI Yeast Anticancer Drug Screen. Data for the rad50 strain (AID 155).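 Further: 0% = growth of vehicle-only cultures of the same strain.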 The following applies: S. cerevisiae rad50 strain growth inhibition, active compounds read high. In outline:
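Inhibition values express reduced yeast growth in compound-treated cultures relative to vehicle-treated controls.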

A short description of assay [2]: NCI Yeast Anticancer Drug Screen. Data for the sgs1 mgt1 strain (AID 161).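 Further: 0% = growth of cultures given vehicle only.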 Conditions: S. cerevisiae sgs1 mgt1 strain, active compounds read high. Summed up:
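Inhibition of yeast growth, normalised to vehicle-treated controls, is reported for a strain bearing genetic alterations in DNA damage repair.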

Assay [3] is described as follows: NCI Yeast Anticancer Drug Screen. Data for the cln2 rad14 strain (AID 165).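 Further: 0% = growth equal to vehicle treated cultures.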 The following applies: S. cerevisiae cln2 rad14 strain, active compounds read high. Summed up: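 Test compounds were added to cln2 rad14 yeast cultures; inhibition of growth was then determined by comparison with vehicle treatment.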
The nature of assay [4]: NCI Yeast Anticancer Drug Screen. Data for the bub3 strain (AID 167). The following applies: S. cerevisiae bub3 mutant strain, active compounds read high. In outline: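 Steps: expose the mutant yeast strain to compound; grow alongside vehicle-treated cultures; measure growth; express inhibition against the vehicle cultures.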
Assay [5] can be described thus: NCI Yeast Anticancer Drug Screen. Data for the mlh1 rad18 strain (AID 175). Conditions: S. cerevisiae mlh1 rad18 strain growth inhibition, active compounds read high. In outline: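 Inhibition values reflect reduced growth of mutant yeast versus vehicle-treated controls following compound exposure; the mutations affect DNA damage repair.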
Assay [6] is described as follows: NCI Yeast Anticancer Drug Screen. Data for the mec2-1 strain (AID 157). Conditions: S. cerevisiae mec2-1 strain, active compounds read high. Summed up:
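Each compound was tested on mec2-1 yeast, a strain altered in DNA damage repair or cell cycle control. Growth inhibition is reported relative to vehicle.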

The mark [7] stands for this setting: at 5.0 µM (retest, dose inferred, filed as 0.5).
The mark [8] stands for this setting: at 50.0 µM (retest, dose inferred, filed as 5.0).

“And” between values parts separate entries of the source, which are not always exact repeats. Identical values can stand only once. This is part of a sample that, as a whole, favours compounds with a hit. Of some 79,000 tested, about 15% had one in any assay. A number with no mark means an inactive call. The source made the active and inactive calls. No stated cut-off is given here; in the data, active means growth inhibition above about 70%; inactive means the rest.

As for `CC(NNC(=S)NCc1ccccc1)c1cc2ccccc2cn1` (configuration not stated), the growth inhibition in assay [1] (setting [7]) is 12%; in assay [1] (setting [8]), 88% (active); in assay [1] (at 50.0 µM), 82.2% (active); in assay [2] (setting [7]), 14%; in assay [2] (setting [8]) it was 91% (active); in assay [2] (at 50.0 µM), 86.9% (active). Moreover, the growth inhibition in assay [3] (setting [7]) is 3%; in assay [3] (setting [8]) it was 79% (active); in assay [3] (at 50.0 µM) it was 80% (active); in assay [4] (setting [7]) it was 11%; in assay [4] (setting [8]) it was 93% (active); in assay [4] (at 50.0 µM) it was 83.7% (active). In addition, the growth inhibition is 19% in assay [5] (setting [7]), 93% (active) in assay [5] (setting [8]) and 89.7% (active) in assay [5] (at 50.0 µM).
On to `Nc1ccc(S(=O)(=O)O)c2ccccc12`, for which the growth inhibition in assay [1] (at 50.0 µM) is -17.7% and -12.8% and 15.7%; in assay [6] (at 50.0 µM) it was -18.1% and 3.25% and 3.85%; in assay [2] (at 50.0 µM), -10.4% and -28.8% and 7.35%; in assay [3] (at 50.0 µM), 6.25% and -52.1% and -17.6%; in assay [4] (at 50.0 µM), -1.95% and -17.8% and 7.6%; in assay [5] (at 50.0 µM) it was -12.8% and -40% and 8.1%.
For `COC1CC(C)(NC(C)=O)C2OC(c3ccccc3)OCC2O1` (configuration not stated), the growth inhibition is -5% in assay [1] (setting [7]); -16% in assay [1] (setting [8]); 81.8% (active) in assay [1] (at 50.0 µM); -7% in assay [2] (setting [7]); -24% in assay [2] (setting [8]); 71.9% (active) in assay [2] (at 50.0 µM). Moreover, the growth inhibition in assay [3] (setting [7]) was -40%; in assay [3] (setting [8]) it was 10%; in assay [3] (at 50.0 µM), 75.5% (active); in assay [4] (setting [7]), -21%; in assay [4] (setting [8]), -8%; in assay [4] (at 50.0 µM) it was 82.7% (active). Also, the results for the growth inhibition in assay [5] (setting [7]), in assay [5] (setting [8]) and in assay [5] (at 50.0 µM) were -1%, -3% and 70.4% (active), respectively.
In the case of `C/C(=N/NC(=O)Nc1ccc(N=Nc2ccccc2)cc1)c1ccccn1`, the growth inhibition is -7% in assay [6] (setting [7]); -5% in assay [6] (setting [8]); -10.9% in assay [6] (at 50.0 µM); 0% in assay [2] (setting [7]); 19% in assay [2] (setting [8]); 24.8% in assay [2] (at 50.0 µM). Moreover, the growth inhibition is 33% in assay [3] (setting [7]); -16% in assay [3] (setting [8]); -4.4% in assay [3] (at 50.0 µM); 3% in assay [4] (setting [7]); 43% in assay [4] (setting [8]); 16.4% in assay [4] (at 50.0 µM). The growth inhibition in assay [5] (setting [7]) was -9%; in assay [5] (setting [8]), 15%; in assay [5] (at 50.0 µM) it was 28.1%.
On to `CC1C(O)Oc2cc3c(cc2C1c1ccccc1O)OCO3` (configuration not stated), for which the growth inhibition in assay [1] (setting [7]) was -10%; in assay [1] (setting [8]), 77% (active); in assay [1] (at 50.0 µM), 61.8%; in assay [6] (setting [7]), -41%; in assay [6] (setting [8]) it was 84% (active); in assay [6] (at 50.0 µM), 32.1%. Also, the growth inhibition was 20% in assay [3] (setting [7]); 87% (active) in assay [3] (setting [8]); 69.7% in assay [3] (at 50.0 µM); 25% in assay [4] (setting [7]); 84% (active) in assay [4] (setting [8]); 38.6% in assay [4] (at 50.0 µM). The growth inhibition in assay [5] (setting [7]) is -13%; in assay [5] (setting [8]) it was 90% (active); in assay [5] (at 50.0 µM), 54.5%.
As for `CC(CN(C)C)C(/C=C/c1ccc(Cl)c(Cl)c1)=N\Nc1ccccc1` (configuration not stated), the growth inhibition in assay [6] (setting [7]) was -3%; in assay [6] (setting [8]), 98% (active); in assay [6] (at 50.0 µM) it was 98.7% (active); in assay [2] (setting [7]) it was 3%; in assay [2] (setting [8]), 99% (active); in assay [2] (at 50.0 µM), 49.3%. Besides, the growth inhibition is 3% in assay [3] (setting [7]); 96% (active) in assay [3] (setting [8]); 47.1% in assay [3] (at 50.0 µM); -1% in assay [4] (setting [7]); 91% (active) in assay [4] (setting [8]); 88.4% (active) in assay [4] (at 50.0 µM). The growth inhibition in assay [5] (setting [7]) was 9%; in assay [5] (setting [8]) it was 96% (active); in assay [5] (at 50.0 µM), 64.6%.
Regarding `CCC1CCCN1CCOC(=O)C(c1ccccc1)C1C=CCC1` (configuration not stated), the growth inhibition in assay [1] (setting [7]) was 31%; in assay [1] (setting [8]), 51%; in assay [1] (at 50.0 µM), 52.9%; in assay [2] (setting [7]), 40%; in assay [2] (setting [8]) it was 74% (active); in assay [2] (at 50.0 µM) it was 72% (active). The growth inhibition is 32% in assay [3] (setting [7]); 62% in assay [3] (setting [8]); 62.4% in assay [3] (at 50.0 µM); 40% in assay [4] (setting [7]); 60% in assay [4] (setting [8]); 48.6% in assay [4] (at 50.0 µM). The growth inhibition in assay [5] (setting [7]) is 60%; in assay [5] (setting [8]), 79% (active); in assay [5] (at 50.0 µM), 63%.
As for `OC(c1ccccc1)C(O)c1ccccc1` (configuration not stated), the growth inhibition was 5.85% and 22.8% and 24.1% in assay [1] (at 50.0 µM); -4.45% and -6.3% and 14.8% in assay [6] (at 50.0 µM); 4.4% and 1.85% and 11.1% in assay [2] (at 50.0 µM); -9.15% and -19.2% and 9.15% in assay [3] (at 50.0 µM); 9.4% and 11.6% and 15.7% in assay [4] (at 50.0 µM); 20.1% and 11.9% and 2.4% in assay [5] (at 50.0 µM).
With `Cc1ccc2c(n1)C(=O)C=CC2=O`, the growth inhibition in assay [1] (setting [7]) is 25%; in assay [1] (setting [8]), 94% (active); in assay [1] (at 50.0 µM) it was 80.1% (active); in assay [2] (setting [7]), 22%; in assay [2] (setting [8]), 90% (active); in assay [2] (at 50.0 µM), 80.8% (active). For the same compound, the growth inhibition is 22% in assay [3] (setting [7]); 77% (active) in assay [3] (setting [8]); 22.9% in assay [3] (at 50.0 µM); 20% in assay [4] (setting [7]); 97% (active) in assay [4] (setting [8]); 80.8% (active) in assay [4] (at 50.0 µM). Besides, the growth inhibition in assay [5] (setting [7]) is 17%; in assay [5] (setting [8]), 93% (active); in assay [5] (at 50.0 µM), 36.2%.
Consider `COc1cc(NCCCCCNC(C)C)c2ncc(C)c(C)c2c1`, for which the growth inhibition was 3% in assay [1] (setting [7]); 36% in assay [1] (setting [8]); 75.7% (active) in assay [1] (at 50.0 µM); -4% in assay [6] (setting [7]); 6% in assay [6] (setting [8]); 44.5% in assay [6] (at 50.0 µM). In addition, the growth inhibition in assay [3] (setting [7]) was 7%; in assay [3] (setting [8]), 20%; in assay [3] (at 50.0 µM), 12.1%; in assay [4] (setting [7]), 3%; in assay [4] (setting [8]), 35%; in assay [4] (at 50.0 µM), 79% (active). Also, the results for the growth inhibition in assay [5] (setting [7]), in assay [5] (setting [8]) and in assay [5] (at 50.0 µM) were 9%, 27% and 55.4%, respectively.
For the compound `Cc1ccc(S(=O)(=O)OC(C=O)C(O)C(O)COC(c2ccccc2)(c2ccccc2)c2ccccc2)cc1` (configuration not stated), the growth inhibition was 98% (active) in assay [1] (setting [7]); 98% (active) in assay [1] (setting [8]); 87.8% (active) in assay [1] (at 50.0 µM); 95% (active) in assay [2] (setting [7]); 95% (active) in assay [2] (setting [8]); 86.4% (active) in assay [2] (at 50.0 µM). For the same compound, the growth inhibition is 99% (active) in assay [3] (setting [7]); 99% (active) in assay [3] (setting [8]); 84.8% (active) in assay [3] (at 50.0 µM); 98% (active) in assay [4] (setting [7]); 98% (active) in assay [4] (setting [8]); 88.5% (active) in assay [4] (at 50.0 µM). The growth inhibition in assay [5] (setting [7]) was 99% (active); in assay [5] (setting [8]), 99% (active); in assay [5] (at 50.0 µM), 85.2% (active).
As to `Cc1nc(N)nn1C`, the growth inhibition in assay [1] (setting [7]) is -1%; in assay [1] (setting [8]), 10%; in assay [1] (at 50.0 µM), 2.9%; in assay [2] (setting [7]), -3%; in assay [2] (setting [8]), -1%; in assay [2] (at 50.0 µM) it was -3.55%. Moreover, the growth inhibition in assay [3] (setting [7]) was -4%; in assay [3] (setting [8]) it was 0%; in assay [3] (at 50.0 µM) it was 6.7%; in assay [4] (setting [7]), 0%; in assay [4] (setting [8]), -2%; in assay [4] (at 50.0 µM) it was 44.2%. Also, the growth inhibition in assay [5] (setting [7]) was 1%; in assay [5] (setting [8]), 2%; in assay [5] (at 50.0 µM), -0.4%.
For `O=C(c1ccccc1)c1c(CO[N+](=O)[O-])n([O-])c2ccccc2[n+]1=O`, the growth inhibition in assay [6] (setting [7]) is 14%; in assay [6] (setting [8]), 99% (active); in assay [6] (at 50.0 µM), 99% (active); in assay [2] (setting [7]), 10%; in assay [2] (setting [8]), 98% (active); in assay [2] (at 50.0 µM) it was 98.3% (active). Besides, the growth inhibition was 10% in assay [3] (setting [7]); 96% (active) in assay [3] (setting [8]); 99.2% (active) in assay [3] (at 50.0 µM); -5% in assay [4] (setting [7]); 98% (active) in assay [4] (setting [8]); 97.7% (active) in assay [4] (at 50.0 µM). The figures for the growth inhibition in assay [5] (setting [7]), in assay [5] (setting [8]) and in assay [5] (at 50.0 µM) were 48%, 99% (active) and 98.8% (active), respectively.
